High-throughput results: PubChem BioAssay, National Center for Advancing Translational Sciences (NCATS)
Sampled rows, rich in hits. Any-hit rate of the full collection: about 5.2%.
Sfp inh: inhibitors of Bacillus subtilis Sfp phosphopantetheinyl transferase | Q9F4F7 | Biochemical Sfp PPTase activity, qHTS | Potency, µM, hits mostly inhibitors | actives 3.5% (n = 310,000) | AID 1490;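 further: the enzyme is Sfp with the accession as filed and its product quenches rhodamine fluorescence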
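After 15 min at room temperature with compound, 15 nM Sfp received 5 uM rhodamine-CoA plus 12.5 uM BHQ-2-ybbR (50 mM Hepes pH 7.6, 10 mM MgCl2). Rate came from the fluorescence difference over 30 min, ex 525/em 598 nm.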
mIDH1 inhibitor: inhibitors of human mutant IDH1 R132H | O75874 | IDH1-R132H enzyme, NADPH consumption, diaphorase/resazurin fluorescence | Potency, µM (doses to about 76.6 µM), most hits filed as inhibitors | actives 0.093% (n = 390,000) | AID 602179; further: nearly all actives have a fitted effect of over 65% in size
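IDH1-R132H (0.5 ug/mL) preincubated 30 min with compound, then NADPH (0.016 mM) and alpha-KG (2 mM) added; 80 min at RT, pH 7.5. Remaining NADPH coupled via diaphorase/resazurin to fluorescence (540/590 nm); concentration-response curves normalized to no-enzyme control.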
TrxR1 substrate: rat thioredoxin reductase 1 substrate activity; O89049; purified TrxR1 substrate turnover, NADPH consumption readout; Potency, µM (highest dose often 114 µM); actives 0.01% (n = 390,000); AID 588456; further: nearly all actives have a fitted effect of over 50% in size
Target sequence (O89049 whole entry, looked up): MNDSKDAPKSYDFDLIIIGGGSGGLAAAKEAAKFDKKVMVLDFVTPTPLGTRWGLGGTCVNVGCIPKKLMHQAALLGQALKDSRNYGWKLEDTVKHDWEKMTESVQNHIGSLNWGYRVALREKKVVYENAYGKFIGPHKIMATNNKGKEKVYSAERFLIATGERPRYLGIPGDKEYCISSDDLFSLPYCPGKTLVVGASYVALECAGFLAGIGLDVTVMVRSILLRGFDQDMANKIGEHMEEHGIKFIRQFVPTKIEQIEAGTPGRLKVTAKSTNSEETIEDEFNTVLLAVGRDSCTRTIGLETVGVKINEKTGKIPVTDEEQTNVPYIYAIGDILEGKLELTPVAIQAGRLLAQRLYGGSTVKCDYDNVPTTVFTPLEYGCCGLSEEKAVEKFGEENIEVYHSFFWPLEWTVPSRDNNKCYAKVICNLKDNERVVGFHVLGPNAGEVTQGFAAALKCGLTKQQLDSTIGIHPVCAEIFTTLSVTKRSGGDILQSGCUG
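Rat TrxR1, dispensed at 90 nM, was prereduced with 400 uM NADPH (final) for 5 min at ~22 deg C, then incubated with compound 15 min before 400 uM selenite. A first-read NADPH fluorescence drop versus no-compound background flagged substrates.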
PLK1 PBD inh: PLK1 (human) polo-box domain binding inhibition; Plk1 PBD binding of FITC phosphopeptide, fluorescence polarization; Potency, µM, hits mostly inhibitors; P53350; actives 2.8% (n = 360,000); further: series mostly up to about 57 µM; nearly all actives have a fitted effect of over 65% in size
VDR inhibitor: blocks the human vitamin D receptor; P11473; AID 504847; VDR-SRC2-3 peptide fluorescence polarization, 2 h; Potency, µM, most hits filed as inhibitors; actives 0.93% (n = 400,000)
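Reagent solutions, kept cold and dark, are dispensed first; compounds are then pinned in at 23 nl, plates briefly spun, and incubated 2 h at ambient temperature. Inhibition of VDR–SRC2-3 peptide binding is read by fluorescence polarization.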
rTrxR1 inhibitor: blocks rat thioredoxin reductase 1. recombinant rTrxR1, NADPH fluorescence consumption, selenite substrate. AID 588453. Potency, µM (highest dose often 114 µM), hits mostly inhibitors. actives 1% (n = 390,000). O89049; further: nearly all actives have a fitted effect of over 65% in size
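Rat TrxR1 (90 nM in the dispensed reagent) was pre-reduced with 400 uM NADPH for 5 min at room temperature, then incubated with compound for 15 min. After 400 uM selenite was added, NADPH fluorescence (Ex 340/Em 450 nm) was followed for 8 min.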
A number is an active result; n = inactive; u = inconclusive; x = not tested or not shown; ! = a repeat was not active; [ ] = remark or other dose. The call rests on the fitted dose curve; in most records, active means well fitted curve in the direction sought with a large enough effect; inconclusive means small, poorly fitted or top-dose-only effect, or another doubt; inactive means no such curve, though single readings can be large; an effect the other way counts as inactive or inconclusive.

SMILES	Sfp inh	mIDH1 inhibitor	TrxR1 substrate	PLK1 PBD inh	VDR inhibitor	rTrxR1 inhibitor
O=[N+]([O-])c1cc(Cl)ccc1Sc1ccccn1	n	n	n	n	n	n
COC(=O)[C@@H]1CCCN1S(=O)(=O)Cc1ccccc1	x	x	n	x	x	n
NC[C@@H]1O[C@H](C23CC4CC(CC(C4)C2)C3)Cc2c1ccc(O)c2O	50µM!	n	n	n	n	u
CN(C)CCC(=O)NCC1OCCc2ccccc21 (configuration not stated)	n	n	n	n	n	n
CC(=O)Oc1ccc2c(c1)Oc1cc(OC(C)=O)ccc1C21OC(=O)c2ccccc21	u	n	n	6.7µM	n	n
COc1ccc(C(=O)/C=C/c2ccc(OC)c(O)c2)c(F)c1	50µM	n	n	n	89µM	n
CCOC(=O)c1sc(=S)n(C)c1NC(=O)c1ccc(OC)cc1	12.6µM	n	n	3.36µM	50.1µM	n
CN1CCc2c(sc(/N=C/c3cc(C(C)(C)C)ccc3O)c2C#N)C1	70.8µM	n	n	n	n	n
COc1ccc(/C=N/NC(=O)Cn2nc(C)c([N+](=O)[O-])c2C)cc1	n	n	n	30µM	u	n
CC1Cc2cc(S(=O)(=O)CCC(=O)NC3CCCCC3)ccc2N1C(=O)C1CC1 (configuration not stated)	n	n	n	n	n	n
COc1ccc(-c2cccc3c2NC(=O)C3=O)cc1OC	x	n	n	27µM	u	n
COc1ccc(-c2noc(CSc3nc(N)cc(=O)[nH]3)n2)cc1OC	x	n	n	x	n	n
CC(=O)/C=C/c1ccc(C)o1	40µM	n	n	n	n	u
CCCCNC(=S)N1CCN(Cc2ccc3c(c2)OCO3)CC1	14µM	n	n	n	n	n
CCC(C)S(=O)(=O)c1oc(-c2cccs2)nc1S(=O)(=O)c1ccccc1 (configuration not stated)	x	n	n	x	u	0.708µM
CC1=C(C#N)C(=O)N(C2CCS(=O)(=O)C2)C(=O)/C1=C\c1ccc(C)o1 (configuration not stated)	12.6µM	x	x	x	x	x
S=c1[nH]nc(-c2ccco2)n1-c1ccc(Cl)cc1	n	n	n	n	n	n
CCOC(=O)Cn1c(=O)n(C2CCCCC2)c2nc(-c3ccc(OCC)cc3)nc(C(N)=O)c21	x	n	n	x	n	n
Oc1ccc2ccccc2c1CNc1ccccc1	x	n	n	3.4µM	22µM	n
COc1ccnc(CSC(N)=Nc2ccccc2OC)c1	31.6µM	n	n	n	u	n
Cc1nnc(N2CCN(c3ccccc3F)CC2)c2c1nnn2Cc1ccccc1	x	n	n	x	n	n
CCOC(=O)C1C(c2ccc3c(c2)OCO3)NC(=O)NC1(O)C(F)(F)F (configuration not stated)	n	n	n	3µM	u	n
CC(C)C(=O)N(c1cc2sc(=O)oc2c2ccccc12)S(=O)(=O)c1cccs1	10µM	n	n	n	35µM	n
Cc1ccnc(NC(c2cccnc2)c2ccc3cccnc3c2O)c1 (configuration not stated)	u	n	n	u	u	3.5µM
Cc1csc(N/N=C/c2ccc(O)c([N+](=O)[O-])c2)n1	31.6µM	n	n	u	n	28.2µM
SMILES	Sfp inh	mIDH1 inhibitor	TrxR1 substrate	PLK1 PBD inh	VDR inhibitor	rTrxR1 inhibitor
Cn1c(=O)c2c(ncn2Cc2ccc(Cl)cc2)n(C)c1=O	n	n	n	n	n	n
COc1cccc([C@@H]2Oc3ccc(OC)cc3C[C@H]2OC(=O)N[C@H]2CCCc3ccccc32)c1	n	x	x	x	n	x
Cc1ccccc1[C@H](NC1c2ccccc2C=Cc2ccccc21)P(=O)(c1ccccc1)c1ccccc1	x	x	x	n	x	x
O=c1ccc2cc3c4c(c2o1)CCCN4CCC3	n	n	n	17µM	n	u
Cc1ccccc1N(C(=O)c1csnn1)C(C(=O)NC(C)(C)C)c1cccs1 (configuration not stated)	n	n	n[11.4 µM]	8.4µM	u	n[11.4 µM]
Cc1ccc(S(=O)(=O)NCC(=O)NCC(=O)OCC(=O)N2CC(=O)Nc3ccccc32)cc1C	n	n	n	17µM	n	n
Cc1cc(C)nc(/N=c2/ssnc2Cl)c1	20µM	u	n	1.1µM	28µM	n
CCCSc1nnc(N2C(=O)C(O)=C(C(=O)c3ccco3)C2c2ccccc2F)s1 (configuration not stated)	39.8µM	n	n	u	u	n
CSc1nnc(N2C(=O)C(O)=C(C(=O)c3ccco3)C2c2ccccc2)s1 (configuration not stated)	n	n	n	n	u	u
Cc1cc(OCCn2c(CCNC(=O)C3CCCCC3)nc3ccccc32)ccc1Cl	x	n	n[0.457 µM]	x	n	n
COc1cc(SSc2cc(OC)cc([N+](=O)[O-])c2N)c(N)c([N+](=O)[O-])c1	2.5µM	n	n	0.67µM	7.9µM	n
COc1ccc(Cc2nnc(NC(=O)c3c(-c4ccccc4)noc3C)s2)cc1	n	n	n	n	n	n
Cc1cc(NC(=O)COC(=O)CC2CCCC2)c([N+](=O)[O-])cc1C	n	n	n	n	n	n
Cc1c(Cl)cccc1NC(=S)NC(=O)c1cncc(Br)c1	x	n	n[11.4 µM]	n	n	n[11.4 µM]
COc1ccc(/C=N/n2c(COc3ccccc3)n[nH]c2=S)cc1OC	u	n	n	19µM	n	n
Nc1ccccc1C(=O)CC(N)C(=O)O (configuration not stated)	100µM!	x	x	x	x	x
Cc1nc2ccc(S(=O)(=O)NC(C(=O)N3CCC(C)CC3)C(C)C)cc2s1 (configuration not stated)	n	n	n	n	n	n
COC(=O)c1ccccc1S(=O)(=O)N1CCc2nc(-c3ccccc3)c3c(c2C1)CO[C@@H](C)C3	n	x	x	x	x	x
O=C(CN(CC1CCCO1)C(=O)CCC(=O)Nc1nccs1)NCc1ccccc1 (configuration not stated)	n	n	n	n	n	n
